# Screening data from PubChem.
# Only some compounds are listed: those with a hit (about 11% of all), similar ones and a draw of the others.
# ALDH1A1 inh: blocks purified human ALDH1A1 activity | 220,000 compounds, 7.3% hits | P00352 | Potency, µM (doses to about 75.3 µM), for the others: at the highest dose activity, negative = inhibition, actives largely listed as inhibitors | Purified ALDH1A1, NADH fluorescence, propionaldehyde substrate;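 further: potency means the concentration at half of the fitted maximal effect; plate controls were no enzyme wells and a reference inhibitor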
# PNC inhibitor: inhibitors of perinucleolar compartment assembly | activity change (PNC), negative = inhibition, % at 10 µM | PC3M PTB-GFP, PNC prevalence imaging, 16 h; stronger effect = lower value | AID 2417 | 140,000 compounds, 3.1% hits;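 active means readout at or below -70, meaning at least 70% loss of cells showing the perinucleolar compartment, a nuclear body marking cancer cells; inconclusive means readout between -30 and a set limit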;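 further: plate controls were DMSO wells for no effect and camptothecin positive control wells for full effect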
#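 PC3M cells stably expressing PTB-GFP, 750–1000 cells/well, treated 16 h at 37 °C with compound (23 nl of library stock), in duplicate. After paraformaldehyde fixation and Hoechst stain, imaged at 20x; PNC prevalence scored by image analysis.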
# JMJD2E inh: inhibitors of human JMJD2E histone demethylase; B2RXH2; JMJD2E catalytic domain, FDH-coupled NADH fluorescence (FDH is formaldehyde dehydrogenase); Potency, µM (top dose mostly 57.1 µM), without a hit: top-dose activity change, negative = inhibition, actives largely listed as inhibitors; 230,000 compounds, 1.6% hits; AID 2147;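 further: potency means the concentration at half of the fitted maximal effect; 0% = wells with enzyme and -100% = buffer wells without enzyme; nearly all actives have a fitted effect of over 50% in size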
# Target sequence (B2RXH2 1-337 limits assumed): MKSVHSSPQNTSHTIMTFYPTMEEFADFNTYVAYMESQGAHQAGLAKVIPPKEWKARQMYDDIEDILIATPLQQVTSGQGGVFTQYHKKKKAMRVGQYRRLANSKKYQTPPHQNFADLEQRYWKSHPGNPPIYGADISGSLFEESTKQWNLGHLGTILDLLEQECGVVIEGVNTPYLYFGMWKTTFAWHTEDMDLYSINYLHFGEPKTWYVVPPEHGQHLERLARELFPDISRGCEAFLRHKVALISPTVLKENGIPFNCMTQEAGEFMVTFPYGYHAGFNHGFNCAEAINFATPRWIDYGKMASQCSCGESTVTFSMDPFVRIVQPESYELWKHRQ
# HPGD inh: inhibitors of human 15-hydroxyprostaglandin dehydrogenase (HPGD) | P15428 | purified HPGD, NADH fluorescence kinetic, PGE2 substrate | Potency, µM, without a hit: at the top dose activity change, negative = inhibition, most hits filed as inhibitors | 150,000 compounds, 4.3% hits | AID 894; further: potency means the concentration at half of the fitted maximal effect
# Target sequence (P15428 whole entry, looked up): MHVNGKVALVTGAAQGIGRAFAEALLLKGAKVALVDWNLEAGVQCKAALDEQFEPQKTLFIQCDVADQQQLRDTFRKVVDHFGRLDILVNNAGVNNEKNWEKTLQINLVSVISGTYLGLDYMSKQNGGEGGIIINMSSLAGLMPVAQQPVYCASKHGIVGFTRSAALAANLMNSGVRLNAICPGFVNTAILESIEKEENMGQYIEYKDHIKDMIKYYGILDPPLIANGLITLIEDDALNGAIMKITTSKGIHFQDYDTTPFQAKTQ
#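 NADH formation kinetics: reaction with 30 uM PGE2 and 1 mM NAD+ (final), 20 nM enzyme, Tris-HCl pH 8 with Tween 20, after 15 min compound preincubation at room temperature. Fluorescence change, last versus first of five reads.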
# * hit, by the source's call; ? = inconclusive; · = no result shown; [ ] = another dose, or the depositor's remark. Unless noted, the call rests on the fitted dose curve; in most records, active means well fitted inhibition curve with a large enough effect (not every such curve was filed as active); inconclusive means small, poorly fitted or top-dose-only effect, or another doubt; inactive means no such curve, though single readings can be large or run the other way. Unless noted, on the % scale 0 is the no-effect control and ±100 the full control effect.
SMILES,ALDH1A1 inh,PNC inhibitor,JMJD2E inh,HPGD inh
COc1ccc(C2OCC3(COC(C)=O)C(C)C=C(C)C2C3C)cc1 (centres undefined),5.2%,·,4.1%,-2.1%
O=C(NC(NC(=S)Nc1ccccc1)C(Cl)(Cl)Cl)c1cccc(Cl)c1 (centres undefined),?,8.3,1.3%,-7.9%
Cn1c(=O)[nH]c(=O)c2c1nc(SCCN1CCOCC1)n2CCCc1ccccc1,-11.3%,?,-3.9%,35.5µM*
COc1cc2c3c(c1)C1(C(=O)N3C(C)(C)C=C2C)C(C#N)=C(N)Oc2cc(O)ccc21 (centres undefined),2.6%,?,?,-16.9%
COc1ccc(Cl)cc1NC(=O)CN1CCCCCC1,17.8µM*,·,-1.3%,·
CCN(c1cccc(C)c1)c1nc2ccsc2c(=O)s1,27.8%,52.9,32.8%,-14.2%
C1=Nc2c(NCc3ccccc3)ncnc2Oc2ccccc21,-12.3%,15.9,2.3%,25.1µM*
N[C@@H](Cc1ccccc1)c1nnc2sc(SCc3ccccc3)nn12,28.2µM*,23.8,-6.9%,28.2µM*
CCOC(CNC(=O)c1ccc2c(c1)ncn2-c1cccc(F)c1)OCC,1.6%,·,1.0%,·
COc1cc(C2C3C(C)N(C)C(=O)N(C)C3N(C)C(=O)N2C)ccc1O (centres undefined),11.1%,-100.0*,7.0%,-11.5%
c1ccc(-c2nnc(OCc3cccnc3)c3ccccc23)cc1,10.9%,·,3.5%,·
O=C1NC(c2ccc(-c3ccccc3[N+](=O)[O-])o2)C(C(=O)c2ccc(F)cc2)C(O)(C(F)(F)F)N1 (centres undefined),?,-22.2,8.0%,-3.5%
CN(C)c1ccc(C2N(c3ccc(Cl)cc3)C(=O)C3CCCN32)cc1 (centres undefined),0.794µM*,-14.2,-1.1%,-15.7%
CC(=O)Nc1c([N+](=O)[O-])cc2[nH]c(=O)[nH]c2c1[N+](=O)[O-],2.2%,·,25.1µM*,·
COc1cccc(-c2cc(=O)c3ccccc3o2)c1N,?,·,-0.5%,12.6µM*
CCOC(=O)N1CCN(C(=O)COc2cccc3c2CCN(Cc2ccccc2C)C3=O)CC1,25.1µM*,?,7.3%,0.8%
C/C(Cl)=C\Cn1c(O)c(N=NC(N)=S)c2cc(Br)ccc21,0.447µM*,·,32.0%,·
C/C(CC(=O)N(C(C)C)C(C)C)=N\NC(=O)COc1ccc(Cl)cc1Cl,?,·,21.3%,·
O=C(CCc1nc2ccccc2[nH]1)NCc1ccc2c(c1)OCO2,-8.4%,36.2,6.7%,-14.8%
O=C(NC1CCCCC1)C(=S)NCc1ccccc1,-13.7%,·,0.7%,·
C=CCNC(=S)Nc1sc2c(c1C(=O)OCC)CC(C)(CC)OC2 (centres undefined),?,-100.0*,-6.0%,-14.8%
CCCCOC(=O)Nc1ccc(C(N)=O)cc1,11.0%,?,-3.6%,-3.5%
C=CCOc1c(Br)cc(/C=N/n2c(CC)n[nH]c2=S)cc1Br,7.8%,-23.7,-2.2%,3.16µM*
O=C(O)c1cccc(NC(=O)c2cccc(S(=O)(=O)N3CCc4ccccc4C3)c2)c1,1.4%,·,10.7%,·
C=CCn1c(SCC(=O)NCc2ccco2)nnc1-c1ccc2ccccc2n1,?,15.3,-28.7%,15.8µM*
SMILES,ALDH1A1 inh,PNC inhibitor,JMJD2E inh,HPGD inh
COc1ccc(NC(=O)C(NS(=O)(=O)c2ccc3c(c2)CCCN3C(C)=O)C(C)C)c(OC)c1 (centres undefined),?,-2.6,-4.3%,-6.8%
COc1cccc(C(=O)NC2CC3CCCC(C2)N3S(=O)(=O)c2ccccc2)c1 (centres undefined),·,·,12.0%,·
COc1ccccc1OCc1ccc(C(=O)N2CCOCC2)o1,25.1µM*,2.8,-6.7%,-7.3%
CCOc1cc(C2NC(=S)NC(C)=C2C(=O)Nc2ccc(OC)cc2)ccc1O (centres undefined),?,?,2.4%,-9.1%
CC(/C=N/NC(=O)c1cc(-c2ccncc2)nc2ccccc12)=C\c1ccco1,?,-87.1*,-4.5%,-21.1%
Nc1nc2c(c(=O)[nH]1)CN(CCCN1CCOCC1)CN2,8.1%[13.5 µM],·,·,-10.7%
COc1ccc(S(=O)(=O)NCCCCC(=O)O)cc1C(=O)O,-6.7%,·,1.5%,·
O=C(Nc1cccc2cccnc12)[C@@H]1[C@@H](C(=O)O)[C@H]2CC[C@@H]1O2,0.9%[13.5 µM],·,·,0.0%
Cc1cccc(C(=O)n2c(=S)nc3cc(C)ccn32)c1,?,·,-1.9%,·
Cc1ccccc1N=C(NO)c1nonc1N,6.1%,·,3.2%,·
CCOC(=O)CC1Sc2ccccc2NC1=S (centres undefined),7.94µM*,·,-25.3%,·
Cc1cccc(C(=O)Oc2csc(=S)n2C(=O)c2cccc(C)c2)c1,8.91µM*,-1.8,?,14.1µM*
Cc1ccc(S(=O)(=O)Nc2ccc(C(OC(=O)c3ccccc3[N+](=O)[O-])(C(F)(F)F)C(F)(F)F)cc2)cc1,?,-108.4*,1.2%,-25.2%
Cc1noc(C)c1COC(=O)Cc1ccc(Cl)cc1,17.2%,22.9,6.9%,-10.2%
O=c1cnn([C@@H]2O[C@H](CO)[C@@H](O)[C@H]2O)c(=O)[nH]1,-2.1%,-110.6*,-4.9%,1.0%
Cc1ccc(NC(=S)NNC(=O)c2cn(C)nc2C)cc1,?,?,1.4%,-9.7%
CCOC(=O)c1cc(-c2ccccc2)n(CC(=O)NC(C)(C)C)c1C,?,·,2.4%,·
O=C(/C=C/c1ccc(O)cc1)c1ccccc1,·,·,-10.5%,·
Cc1cccc2sc(NNC(=O)C3COc4ccccc4O3)nc12 (centres undefined),-4.3%,?,?,28.2µM*
Cc1c(C(=O)OC(C)C)sc(NC(=O)C2CCCO2)c1C(=O)OC(C)C (centres undefined),-12.3%,21.1,-3.2%,-8.3%
O=C(COC(=O)Cc1ccccc1[N+](=O)[O-])NCc1ccc(F)cc1,-7.9%,54.2,-3.4%,-11.1%
Fc1ccccc1NC(=S)Nc1cccc2cnccc12,17.8µM*,·,?,·
Cc1ccc(OCC(O)Cn2c(NCCc3ccccc3)nc3c2c(=O)[nH]c(=O)n3C)cc1 (centres undefined),9.5%,5.7,-0.8%,-6.7%
CC(=O)N1CCN(C(=S)c2ccc(-c3ccc(Cl)cc3)o2)CC1,0.0%,?,3.0%,·
O=C(c1cc(C(F)(F)F)cc(C(F)(F)F)c1)N1CCC2(CCCN(Cc3ccccc3)C2)CC1,4.1%,·,·,-8.9%
SMILES,ALDH1A1 inh,PNC inhibitor,JMJD2E inh,HPGD inh
CCOCCCNC(=O)C(NC(=O)Cc1c[nH]c2ccccc12)c1ccccc1 (centres undefined),0.2%,·,4.8%,·
COc1ccc(C(=O)C2CCCN(Cc3cccc4c3OCO4)C2)cc1OC (centres undefined),7.5%,·,-3.4%,·
O=C(c1ccccc1)c1c[nH]c(C(=O)NNc2ccccc2)c1,22.4µM*,·,0.0%,·
Cc1cc(=O)c2cc3nc(-c4cccnc4)oc3c(Br)c2o1,4.9%,·,?,·
O=C(CNC(c1ccccc1)c1ccccc1)Nc1cc([N+](=O)[O-])ccc1Cl,7.08µM*,-12.0,9.6%,-28.9%
Cc1ccc(NC(=O)CSc2nnc(C3COc4ccccc4O3)o2)c(Cl)c1 (centres undefined),2.82µM*,·,9.3%,·
COc1cccc(CNC(=O)C2CCN(C(=O)N(C)C)CC2)c1,1.4%,?,0.6%,-1.0%
COc1cccc(C(=O)/C=C/c2ccc(SC)cc2)c1,15.8µM*,61.3,-3.8%,-19.0%
NC(=S)N=Nc1c(O)n(Cc2ccc(Br)cc2)c2ccccc12,3.55µM*,-16.4,5.6%,-5.5%
O=C(c1ccc(COc2ccccc2[N+](=O)[O-])o1)N1CCCCC1,?,-26.8,7.9%,22.4µM*
